Assay [1] in a line: qHTS to identify inhibitors of the type 1 interferon - major histocompatibility complex class I in skeletal muscle: primary screen against the NCATS Pharmaceutical Collection (AID 1347407).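 Note: luminescence of HiBiT knocked into endogenous HLA-B as interferon-induced MHC class I level.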 Note: potency is the fitted concentration of half-maximal effect. The method, boiled down:
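HLA-B HiBiT myoblasts, dexamethasone-free growth medium + 4 ng/ml IFN-b; compounds pinned 1 h after seeding, […] from 46 uM; 24 h, 37 C, 5% CO2; lytic HiBiT detection, 10 min RT, luminescence.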
(In general: Quantitative high-throughput screening tests each substance at several concentrations.)

Assay [2] addresses Protein phosphatase 1D (Homo sapiens) (UniProt O15297). The assay is described as follows: RapidFire Mass Spectrometry qHTS Assay for Modulators of WT P53-Induced Phosphatase 1 (WIP1) (AID 1347424).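 Note: amount of dephosphorylated VEPPL-S-QETFS peptide product formed by WIP1; series mostly up to about 63 µM.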 The method in brief: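 10 nM WIP1 + cpd, 1 h RT; + 2 uM VEPPL-pS-QETFS, 5 min RT; stop 0.5% formic acid; labelled product standard 1 uM; RapidFire MS. Buffer 50 mM Tris pH 7.5, 30 mM MgCl2, 1 mM TCEP.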

For assay [3] the target is unchanged. The assay is described as follows: Rhodamine-PBP qHTS Assay for Modulators of WT P53-Induced Phosphatase 1 (WIP1) (AID 1347425). The method, boiled down:
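Read-out: Rhodamine-PBP fluorescence (ex 525/em 598 nm) for released Pi, read each minute for 11 min after adding 10 uM VEPPL-pS-QETFS; signal taken as f1 minus pre-substrate f0. Enzyme 5 nM WIP1 with 1 hr room-temperature compound preincubation.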

The structures appear in SMILES notation. Results filed as inconclusive are left out. Entries that show only a call come without a potency. The source made the active and inactive calls. Calls come from the whole dose curve; as a rule, active = well fitted curve in the direction sought with a large enough effect; inconclusive = small, poorly fitted or top-dose-only effect, or another doubt; inactive = no such curve, though single readings can be large; an effect the other way counts as inactive or inconclusive.

Chain of Protein phosphatase 1D (Homo sapiens) (O15297 whole entry, looked up): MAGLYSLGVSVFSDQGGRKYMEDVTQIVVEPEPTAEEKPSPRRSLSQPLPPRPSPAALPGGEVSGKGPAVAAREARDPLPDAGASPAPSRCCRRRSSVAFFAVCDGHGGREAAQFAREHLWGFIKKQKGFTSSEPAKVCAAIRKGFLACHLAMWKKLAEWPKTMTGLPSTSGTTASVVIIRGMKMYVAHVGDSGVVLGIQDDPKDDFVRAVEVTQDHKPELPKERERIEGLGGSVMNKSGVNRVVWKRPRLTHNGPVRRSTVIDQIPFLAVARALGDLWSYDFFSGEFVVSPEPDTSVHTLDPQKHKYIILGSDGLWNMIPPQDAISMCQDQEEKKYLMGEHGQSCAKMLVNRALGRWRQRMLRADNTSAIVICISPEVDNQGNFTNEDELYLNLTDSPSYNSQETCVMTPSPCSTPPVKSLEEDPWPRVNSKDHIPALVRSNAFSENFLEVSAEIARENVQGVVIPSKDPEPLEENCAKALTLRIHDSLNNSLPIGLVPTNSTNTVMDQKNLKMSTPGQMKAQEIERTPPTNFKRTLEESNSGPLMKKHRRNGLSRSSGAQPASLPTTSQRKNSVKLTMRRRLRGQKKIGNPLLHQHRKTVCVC

With `COc1cccc(OC)c1C(=O)N[C@@H]1C(=O)N2[C@@H]1SC(C)(C)[C@@H]2C(=O)O`, the Potency result in assay [1] and in assay [2] was “inactive” each time. Moreover, the compound was classed as inactive in assay [3].

Regarding `Cc1nc2n(c(=O)c1CCN1CCC(c3noc4cc(F)ccc34)CC1)CCC[C@H]2O`, the Potency entry in assay [1] and in assay [2] was “inactive” each time. Also, the result in assay [3] was inactive.

In the case of `NC(=O)C(=O)N/N=C/c1ccc([N+](=O)[O-])o1`, the Potency entry in assay [1] and in assay [2] was “inactive” throughout. In assay [3], the call was inactive.

Take `N[C@@H](CCC(=O)N[C@@H](CS)C(=O)NCC(=O)O)C(=O)O`: the Potency result in assay [1] and in assay [2] was “inactive” throughout. Besides, the compound was called inactive in assay [3].

On to `O=c1ccc2ccccc2o1`, for which the Potency entry in assay [1] and in assay [2] was “inactive” in each case. The call in assay [3] was inactive.

Turning to `CCOC(=O)COc1ccc2c(C)c(CCN(CC)CC)c(=O)oc2c1Cl`, the Potency in assay [1] was 21 µM (active). Also, the Potency entry in assay [2] was “inactive”. Also, the call in assay [3] was inactive.

Turning to `Cc1c(N(C)CS(=O)(=O)O)c(=O)n(-c2ccccc2)n1C`, the Potency entry in assay [1] and in assay [2] was “inactive” in each case. For the same compound, the call in assay [3] was inactive.

The values above are taken from PubChem BioAssay (NCATS).
